Source: PubChem BioAssay (National Center for Advancing Translational Sciences (NCATS))
Sampled rows, rich in hits. Any-hit rate of the full collection: about 8%.
KB-V1 cytotox: KB-V1 MDR subline cytotoxicity; AID 1347076; actives 3.4% (n = 400,000); Potency, µM (top dose mostly 46.1 µM), usual class: cytotoxic; KB-V1 MDR cells viability, CellTiter-Glo, 72 h; note: % is set by controls: 0 for no effect and ±100 for the full control effect; nearly all actives have a fitted effect of over 60% in size
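Readout: CellTiter-Glo luminescence, 10 min after addition. Cells: KB-V1 MDR subline, 72 h at 37 degrees C with compound. Analysis: corrected, normalized data fitted to concentration-effect curves.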
HT1080 IDH1KD tx: kills HT-1080 cells with IDH1 knockdown. HT-1080 IDH1 knockdown viability, ATP luminescence, 48 h. Potency, µM (doses to about 46.1 µM), for the others: at the highest dose activity, negative = toxicity, most hits filed as cytotoxic. actives 2% (n = 360,000);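 note: 0% = DMSO wells and -100% = cell-free medium wells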
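Viability of IDH1-knockdown HT-1080 fibrosarcoma cells was assessed by CellTiter-Glo after 48 h at 37 °C with titrated compound; concentration-effect curves were classified by fit quality and response size.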
KB-3-1 cytotox: KB-3-1 parental cell cytotoxicity; KB-3-1 viability, CellTiter-Glo ATP luminescence, 72 h; Potency, µM (titrated, usually from 46.1 µM), hits mostly cytotoxic; actives 1.4% (n = 400,000); note: % is set by controls: 0 for no effect and ±100 for the full control effect; nearly all actives have a fitted effect of over 60% in size
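Parental KB-3-1 adenocarcinoma cells in phenol-red-free DMEM with 10% FBS were pin-treated with compounds at several concentrations, incubated 72 h at 37 °C, and viability read by CellTiter-Glo luminescence; concentration-effect curves were fitted after normalization.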
HT1080-NT tox: kills 2HG-producing HT-1080-NT fibrosarcoma cells | actives 1.6% (n = 360,000) | Potency, µM (series often up to 46.1 µM), without a hit: at the highest dose activity, negative = less viability, most hits filed as cytotoxic | HT-1080-NT fibrosarcoma viability, CellTiter-Glo ATP luminescence, 48 h | AID 686970;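 note: NT is the 2HG producing partner of a matched IDH1 knockdown line; 0% = DMSO-treated cells and -100% = media-only wells without cells; nearly all actives have a fitted effect of over 55% in size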
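HT-1080-NT fibrosarcoma cells (2HG-overproducing), 750 cells/well in RPMI with 5% FBS, dosed after 2 h and incubated 48 h at 37C. CellTiter-Glo luminescence normalized to DMSO and no-cell wells; concentration-response curves fitted and classed.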
MCF10A rerep: DNA re-replication induction in MCF 10a cells; MCF 10A DNA re-replication, Hoechst nuclear intensity, 48 h; Potency, µM (top dose mostly 46.1 µM), without a hit: at the top dose activity, positive = re-replication, most hits filed as activators; actives 2.9% (n = 350,000); note: % of control where 0% means no effect; nearly all actives have a fitted effect of over 50% in size
SW480 rerep: induces DNA re-replication in SW480 colon adenocarcinoma cells | SW480 DNA re-replication, Hoechst DNA content imaging, 48 h | Potency, µM (highest dose often 46.1 µM), for the others: top-dose re-replication activation, actives largely listed as activators | actives 1.8% (n = 340,000) | AID 624297; note: % of control where 0% means no effect; nearly all actives have a fitted effect of over 55% in size
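Hoechst fluorescence of nuclei (405 nm excitation, 500-530 nm emission) measured by plate-scanning imager after 48 hr compound exposure at 37 C; re-replication scored as increased number of nuclei with elevated intensity.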
Starred values were filed as active, the others as inactive; i = inactive; ? = inconclusive; . = not tested or not shown; [ ] = remark or other dose. Calls come from the whole dose curve; as a rule, active = well fitted curve in the direction sought with a large enough effect; inconclusive = small, poorly fitted or top-dose-only effect, or another doubt; inactive = no such curve, though single readings can be large; an effect the other way counts as inactive or inconclusive. Potency is the fitted concentration of half-maximal effect.

SMILES | KB-V1 cytotox | HT1080 IDH1KD tx | KB-3-1 cytotox | HT1080-NT tox | MCF10A rerep | SW480 rerep
CC(=O)n1cc(/C=C2/N=C(c3ccccc3)OC2=O)c2ccccc21 | i | 0% | i | 7% | -3% | 0%
O=C1C(Cl)=C(NCc2ccco2)C(=O)c2ccccc21 | ? | 16µM* | ? | ? | ? | ?
CC(=O)c1ccc(NS(=O)(=O)c2ccc(C(C)(C)C)cc2)cc1 | ? | -7% | i | 4% | 2% | 1%
COc1ccc2c(c1)-c1c(ssc1=S)C(C)(C)N2 | ? | ? | i | ? | 12µM* | -4%
COc1ccc(NC(=O)CSc2c3c(nc4ccccc24)CCC3)c(OC)c1 | ? | ? | i | ? | 14% | -3%
Fc1cccc(Cl)c1CSc1ccc(-c2cccnc2)nn1 | i | 1% | i | 1% | 23µM* | 12%
CC(=O)Nc1ccc(NC(=O)C2CCC(N3C(=O)C4C5C=CC(C6CC56)C4C3=O)CC2)cc1 (stereo not drawn) | i | -2% | i | -1% | 23µM* | 2%
Cn1cc(C(=O)NCc2cccs2)c(=O)c2cc(S(=O)(=O)N3CCCC3)ccc21 | 21µM* | -8% | i | -8% | -39% | -104%
CC(=O)C1=C(NC(=O)c2ccccc2F)C[C@@H]2[C@H]1C2(C)C | i | 1% | i | -2% | 16% | 2%
O=C(Nc1ccccc1C(=O)N1CCOCC1)c1cc2ccccc2o1 | i | -2% | i | -2% | 2% | ?
CN=c1scc(-c2ccccc2F)n1/N=C(\C)c1cccnc1 | i | -14% | i | ? | -3% | -5%
CCc1nc2ccc(C(=O)Nc3ccc(OC)c(OC)c3)cn2c1N(CC)Cc1cccc(Br)c1 | ? | 16µM* | ? | ? | . | .
CCC(=O)NC(Cc1ccccc1)c1ccc2c(c1)OCCCO2 (stereo not drawn) | 13µM* | 30% | i | 11% | 0% | 99%
COc1ccc(CN(C)C(C)C(=O)Nc2ccc([N+](=O)[O-])cc2Cl)cc1OC (stereo not drawn) | 5.2µM* | -14% | i | -12% | 18% | ?
CCN(CC)c1nc(N)c2c(N)nc3c(c2c1C#N)CC(c1ccccc1)O3 (stereo not drawn) | 21µM* | ? | i | -28% | 21µM* | ?
COc1cc(C2C3C(=O)N(c4ccc(F)cc4)C(=O)C3ON2c2ccccc2)ccc1O (stereo not drawn) | i | 18% | i | 14% | 14µM* | -4%
Cc1ccc(NC(=O)c2sc3nc4c(c(-c5ccco5)c3c2N)CCC4)cc1 | i | -24% | i | -6% | 1.8µM* | 13%
CN(C)c1ccc(/C=C/C(=O)c2cccc(Br)c2)cc1 | ? | ? | i | -4% | 16µM* | ?
Cc1nc2ccccc2n1CC(=O)NCc1ccccc1 | 6.5µM* | -28% | ? | -17% | -6% | 1%
CC(=NO)c1ccc2c(c1)Cc1cc([N+](=O)[O-])ccc1-2 | 7.3µM* | -3% | 15µM* | 3% | 9% | 2%
COc1ccc(Nc2oc(-c3ccco3)nc2S(=O)(=O)c2ccc(F)cc2)cc1 | i | -3% | i | -7% | 15µM* | ?
O=c1c2c(n3cnnc3n1-c1ccccc1)-c1ccccc1CC21CCCC1 | i | -2% | i | 0% | 24% | -47%
c1ccc(CNc2nc(-c3cccs3)nc3ccccc23)cc1 | i | 18µM* | i | ? | ? | -7%
O=C(CN(C(=O)c1ccccc1Cl)C1CCCCC1)Nc1ccc(Cl)c([N+](=O)[O-])c1 | i | ? | i | -27% | 12% | ?
Brc1ccc(-c2nnc(SCCC3OCCCO3)o2)cc1 | i | -1% | i | 8% | ? | 2%
SMILES | KB-V1 cytotox | HT1080 IDH1KD tx | KB-3-1 cytotox | HT1080-NT tox | MCF10A rerep | SW480 rerep
CC(C)OCCCNC(=S)Nc1ccc(S(N)(=O)=O)cc1 | i | 0% | i | 5% | 0% | 0%
CNC(=S)NNC(=O)CSCc1c(Cl)cccc1Cl | i | -13% | i | 1% | -19% | ?
Cc1ccc(NC(=O)C(NC2CCCc3ccccc32)c2ccccc2)cc1Cl (stereo not drawn) | i | -26% | ? | -5% | 1.3µM* | ?
COC(=O)c1cccc(Nc2c3c(nc4ccccc24)CCC3)c1 | 18µM* | 16µM* | 21µM* | 21µM* | ? | ?
O=C(/C=C/c1cccc([N+](=O)[O-])c1)n1cnc2ccccc21 | ? | 2.6µM* | ? | ? | 3.7µM* | 5.8µM*
Cc1cc2nc(-c3ccc(SCC(=O)Nc4ccc(S(=O)(=O)N5CCCC5)cc4)nc3)[nH]c2cc1C | i | ? | i | ? | 21µM* | ?
Cc1cc(C)c(S(=O)(=O)c2ccccc2)c(Cl)n1 | i | 0% | i | -1% | -2% | -5%
COc1cc(Nc2ccn3nccc3n2)cc(OC)c1OC | i | 3% | i | 4% | . | .
O=C(Nc1ccccc1)Nc1ccc(F)c([N+](=O)[O-])c1 | ? | 3% | ? | -4% | 15µM* | 3%
CN1OC[C@@H]2CN(C(=O)CCc3ccccc3)[C@H](c3ccccc3Br)C[C@@H]21 | i | 17% | i | 28% | . | .
Cc1ccc(NS(=O)(=O)c2ccc(C(=O)N3CCN(S(=O)(=O)c4ccccc4)CC3)cc2)cc1 | ? | -12% | ? | -1% | 7% | 26µM*
CCOC(=O)CC(=O)CSc1nc2ccc(C)cc2cc1C#N | i | 7.1µM* | i | ? | 23µM* | -1%
CCCSc1cc(N)cc([N+](=O)[O-])c1 | i | -4% | i | -23% | 4% | 3%
NNC(=O)c1cc2c(s1)-c1cc(Cl)ccc1SC2 | i | ? | ? | ? | 21µM* | 29µM*
Cc1ccc(S(=O)(=O)Nc2ccccc2NS(=O)(=O)c2ccc(C)cc2)cc1 | 21µM* | -21% | ? | -30% | . | .
